Source: PubChem BioAssay (NCATS)
Inconclusive results are not listed. Active and inactive are the calls of the source. Calls come from the whole dose curve; as a rule, active = well fitted inhibition curve with a large enough effect; inconclusive = small, poorly fitted or top-dose-only effect; inactive = flat fitted curve, though single readings scatter.

Assays:
[1] = qHTS profiling for inhibitors of Plasmodium falciparum proliferation (AID 504749);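 note: 0% = DMSO vehicle and full inhibition = artemisinin control; nearly all actives have a fitted effect of over 60% in size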; settings: P. falciparum in erythrocytes, SYBR Green DNA, 72 h
Summary of the method: (§1)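 P. falciparum-infected erythrocytes (0.3% parasitemia, 2.5% hematocrit) incubated with compound 72 h at 37 C, 5% CO2. Parasite DNA detected by SYBR Green after lysis, overnight at room temperature; normalised to 0.29 uM artemisinin and DMSO.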

3D7 = test: as above; settings: P. falciparum in erythrocytes, SYBR Green DNA, 72 h; series mostly up to 28.7 µM
Summary of the method: as §1

7G8 = test: as above; settings: P. falciparum in erythrocytes, SYBR Green DNA, 72 h; series mostly up to 28.7 µM
Summary of the method: as §1

AA1029 = test: as above; settings: P. falciparum in erythrocytes, SYBR Green DNA, 72 h; series mostly up to 28.7 µM
Summary of the method: as §1

AS120 = test: as above; settings: P. falciparum in erythrocytes, SYBR Green DNA, 72 h; series mostly up to 28.7 µM
Summary of the method: as §1

ATS189 = test: as above; settings: P. falciparum in erythrocytes, SYBR Green DNA, 72 h; series mostly up to 28.7 µM
Summary of the method: as §1

ATS95 = test: as above; settings: P. falciparum in erythrocytes, SYBR Green DNA, 72 h; series mostly up to 28.7 µM
Summary of the method: as §1

C2A = test: as above; settings: P. falciparum in erythrocytes, SYBR Green DNA, 72 h; series mostly up to 28.7 µM
Summary of the method: as §1

CP185 = test: as above; settings: P. falciparum in erythrocytes, SYBR Green DNA, 72 h; series mostly up to 28.7 µM
Summary of the method: as §1

CP191 = test: as above; settings: P. falciparum in erythrocytes, SYBR Green DNA, 72 h; series mostly up to 28.7 µM
Summary of the method: as §1

CP192 = test: as above; settings: P. falciparum in erythrocytes, SYBR Green DNA, 72 h; series mostly up to 28.7 µM
Summary of the method: as §1

CP194 = test: as above; settings: P. falciparum in erythrocytes, SYBR Green DNA, 72 h; series mostly up to 28.7 µM
Summary of the method: as §1

CP201 = test: as above; settings: P. falciparum in erythrocytes, SYBR Green DNA, 72 h; series mostly up to 28.7 µM
Summary of the method: as §1

CP203 = test: as above; settings: P. falciparum in erythrocytes, SYBR Green DNA, 72 h; series mostly up to 28.7 µM
Summary of the method: as §1

CP211 = test: as above; settings: P. falciparum in erythrocytes, SYBR Green DNA, 72 h; series mostly up to 28.7 µM
Summary of the method: as §1

CP215 = test: as above; settings: P. falciparum in erythrocytes, SYBR Green DNA, 72 h; series mostly up to 28.7 µM
Summary of the method: as §1

CP217 = test: as above; settings: P. falciparum in erythrocytes, SYBR Green DNA, 72 h; series mostly up to 28.7 µM
Summary of the method: as §1

CP237 = test: as above; settings: P. falciparum in erythrocytes, SYBR Green DNA, 72 h; series mostly up to 28.7 µM
Summary of the method: as §1

CP238 = test: as above; settings: P. falciparum in erythrocytes, SYBR Green DNA, 72 h; series mostly up to 28.7 µM
Summary of the method: as §1

CP247 = test: as above; settings: P. falciparum in erythrocytes, SYBR Green DNA, 72 h; series mostly up to 28.7 µM
Summary of the method: as §1

[2] = at 28.7 µM (top of the series), parasite line A
[3] = at 28.7 µM (top of the series), parasite line B

CC(=O)N=c1sc(S(N)(=O)=O)nn1C
inactive: activity, negative = inhibition ([1]; at 12.8 µM (top of the series), parasite line A) -0.509% | activity, negative = inhibition ([1]; at 12.8 µM (top of the series), parasite line B) -5.64% | Potency (3D7) | Potency (7G8) | Potency (AA1029) | Potency (AS120) | Potency (ATS189) | Potency (ATS95) | Potency (C2A) | Potency (CP185) | Potency (CP191) | Potency (CP192) | Potency (CP194) | Potency (CP201) | Potency (CP203) | Potency (CP211) | Potency (CP215) | Potency (CP217) | Potency (CP237) | Potency (CP238) | Potency (CP247)

CC(CNC(=O)c1cccnc1)NC(=O)c1cccnc1 (configuration not stated)
inactive: activity, negative = inhibition [1, 2] 8.56% | activity, negative = inhibition [1, 3] 11.1% | Potency (3D7) | Potency (7G8) | Potency (AA1029) | Potency (AS120) | Potency (ATS189) | Potency (ATS95) | Potency (C2A) | Potency (CP185) | Potency (CP191) | Potency (CP192) | Potency (CP194) | Potency (CP201) | Potency (CP203) | Potency (CP211) | Potency (CP215) | Potency (CP217) | Potency (CP237) | Potency (CP238) | Potency (CP247)

Nc1ncnc2c1ncn2CCOCP(=O)(O)O
inactive: activity, negative = inhibition [1, 2] 14.6% | activity, negative = inhibition [1, 3] 5.72% | Potency (3D7) | Potency (7G8) | Potency (AA1029) | Potency (AS120) | Potency (ATS189) | Potency (ATS95) | Potency (C2A) | Potency (CP185) | Potency (CP191) | Potency (CP192) | Potency (CP194) | Potency (CP201) | Potency (CP203) | Potency (CP211) | Potency (CP215) | Potency (CP217) | Potency (CP237) | Potency (CP238) | Potency (CP247)

OB(O)O
inactive: activity, negative = inhibition [1, 2] 8.7% | activity, negative = inhibition [1, 3] 9.31% | Potency (3D7) | Potency (7G8) | Potency (AA1029) | Potency (AS120) | Potency (ATS189) | Potency (ATS95) | Potency (C2A) | Potency (CP185) | Potency (CP191) | Potency (CP192) | Potency (CP194) | Potency (CP201) | Potency (CP203) | Potency (CP211) | Potency (CP215) | Potency (CP217) | Potency (CP237) | Potency (CP238) | Potency (CP247)

O=C(O)c1cc(N=Nc2ccc(O)c(C(=O)O)c2)ccc1O
inactive: activity, negative = inhibition [1, 2] 9.5% | activity, negative = inhibition [1, 3] 11.5% | Potency (3D7) | Potency (7G8) | Potency (AA1029) | Potency (AS120) | Potency (ATS189) | Potency (ATS95) | Potency (C2A) | Potency (CP185) | Potency (CP191) | Potency (CP192) | Potency (CP194) | Potency (CP201) | Potency (CP203) | Potency (CP211) | Potency (CP215) | Potency (CP217) | Potency (CP237) | Potency (CP238) | Potency (CP247)

CCCCCCCCCCCCCCCCCC(=O)OCC(C)O (configuration not stated)
inactive: activity, negative = inhibition [1, 2] 4.03% | activity, negative = inhibition [1, 3] -12.1% | Potency (3D7) | Potency (7G8) | Potency (AA1029) | Potency (AS120) | Potency (ATS189) | Potency (ATS95) | Potency (C2A) | Potency (CP185) | Potency (CP191) | Potency (CP192) | Potency (CP194) | Potency (CP201) | Potency (CP203) | Potency (CP211) | Potency (CP215) | Potency (CP217) | Potency (CP237) | Potency (CP238) | Potency (CP247)

CCOC(=O)[C@@H](N)CS
inactive: activity, negative = inhibition [1, 2] -7.81% | activity, negative = inhibition [1, 3] 16.4% | Potency (3D7) | Potency (7G8) | Potency (AA1029) | Potency (AS120) | Potency (ATS189) | Potency (ATS95) | Potency (C2A) | Potency (CP185) | Potency (CP191) | Potency (CP192) | Potency (CP194) | Potency (CP201) | Potency (CP203) | Potency (CP211) | Potency (CP215) | Potency (CP217) | Potency (CP237) | Potency (CP238) | Potency (CP247)

Cc1ncc(C[n+]2csc(CCOP(=O)(O)O)c2C)c(N)n1
inactive: activity, negative = inhibition [1, 2] -5.57% | activity, negative = inhibition [1, 3] 6.98% | Potency (3D7) | Potency (7G8) | Potency (AA1029) | Potency (AS120) | Potency (ATS189) | Potency (ATS95) | Potency (C2A) | Potency (CP185) | Potency (CP191) | Potency (CP192) | Potency (CP194) | Potency (CP201) | Potency (CP203) | Potency (CP211) | Potency (CP215) | Potency (CP217) | Potency (CP237) | Potency (CP238) | Potency (CP247)

COc1ccc(/C=C/C(=O)OCCC(C)C)cc1
inactive: activity, negative = inhibition [1, 2] 6.28% | activity, negative = inhibition [1, 3] 14.5% | Potency (3D7) | Potency (7G8) | Potency (AA1029) | Potency (AS120) | Potency (ATS189) | Potency (ATS95) | Potency (C2A) | Potency (CP185) | Potency (CP191) | Potency (CP192) | Potency (CP194) | Potency (CP201) | Potency (CP203) | Potency (CP211) | Potency (CP215) | Potency (CP217) | Potency (CP237) | Potency (CP238) | Potency (CP247)

CCCCCCCCCCCCCCCCCCCCCC(=O)Nc1ccn([C@@H]2O[C@H](CO)[C@@H](O)[C@@H]2O)c(=O)n1
inactive: activity, negative = inhibition [1, 2] 4.02% | activity, negative = inhibition [1, 3] 6.88% | Potency (3D7) | Potency (7G8) | Potency (AA1029) | Potency (AS120) | Potency (ATS189) | Potency (ATS95) | Potency (C2A) | Potency (CP185) | Potency (CP191) | Potency (CP192) | Potency (CP194) | Potency (CP201) | Potency (CP203) | Potency (CP211) | Potency (CP215) | Potency (CP217) | Potency (CP237) | Potency (CP238) | Potency (CP247)

CC(CCc1ccc(O)cc1)NCC(O)c1ccc(O)cc1 (configuration not stated)
inactive: activity, negative = inhibition [1, 2] 1.25% | activity, negative = inhibition [1, 3] 15.8% | Potency (3D7) | Potency (7G8) | Potency (AA1029) | Potency (AS120) | Potency (ATS189) | Potency (ATS95) | Potency (C2A) | Potency (CP185) | Potency (CP191) | Potency (CP192) | Potency (CP194) | Potency (CP201) | Potency (CP203) | Potency (CP211) | Potency (CP215) | Potency (CP217) | Potency (CP237) | Potency (CP238) | Potency (CP247)

OC[C@H]1O[C@@H]2O[C@H]3[C@H](O)[C@@H](O)[C@@H](O[C@H]4[C@H](O)[C@@H](O)[C@@H](O[C@H]5[C@H](O)[C@@H](O)[C@@H](O[C@H]6[C@H](O)[C@@H](O)[C@@H](O[C@H]7[C@H](O)[C@@H](O)[C@@H](O[C@H]1[C@H](O)[C@H]2O)O[C@@H]7CO)O[C@@H]6CO)O[C@@H]5CO)O[C@@H]4CO)O[C@@H]3CO
inactive: activity, negative = inhibition [1, 2] 6.28% | activity, negative = inhibition [1, 3] 7.95% | Potency (3D7) | Potency (7G8) | Potency (AA1029) | Potency (AS120) | Potency (ATS189) | Potency (ATS95) | Potency (C2A) | Potency (CP185) | Potency (CP191) | Potency (CP192) | Potency (CP194) | Potency (CP201) | Potency (CP203) | Potency (CP211) | Potency (CP215) | Potency (CP217) | Potency (CP237) | Potency (CP238) | Potency (CP247)
